Inconclusive results are not listed. This is one part of the list. Calls of active or inactive are those of the source. Unless noted, calls follow the shape of the dose curve; as a rule, active = well fitted curve in the direction sought with a large enough effect; inconclusive = small, poorly fitted or top-dose-only effect, or another doubt; inactive = no such curve, though single readings can be large; an effect the other way counts as inactive or inconclusive.
What was measured:
[1] = qHTS profiling for inhibitors of Plasmodium falciparum (3D7) proliferation (AID 743322);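 also: infected erythrocytes exposed to compound for 72 h before lysis; 100% = DMSO vehicle wells and 0% = 0.29 µM artemisinin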; details: P. falciparum 3D7 proliferation; at 28.7 µM (top of the series)
Method in brief: (§1)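 Parasite DNA was quantified by SYBR Green I fluorescence (ex 485, em 535 nm) after overnight lysis in saponin/Triton buffer at room temperature. Cultures at 0.3% parasitemia and 2.5% hematocrit were first exposed to compound for 72 h at 37 C; signals were normalised to artemisinin (0.29 uM) and vehicle wells.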

[2] = qHTS profiling for inhibitors of Plasmodium falciparum (DD2) proliferation (AID 743323; call rule not given here); details: lower = more inhibition; at 28.7 µM (top of the series)
Method in brief: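 1536-well qHTS; infected RBCs 0.3% parasitemia/2.5% Hct final; cpd 72 h 37 C 5% CO2; lysis buffer + SYBR Green I, o/n RT dark; FI 485/535; norm. to 0.29 uM artemisinin and DMSO, plate-stack corrected.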

[3] = qHTS profiling for inhibitors of Plasmodium falciparum (HB3) proliferation (AID 743324); details: Plasmodium falciparum HB3 blood-stage proliferation; at 28.7 µM (top of the series);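 also: 100% = DMSO vehicle wells and 0% = artemisinin-treated control wells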
Method in brief: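 SYBR Green fluorescence (485 ex/535 em) of lysed cultures, incubated overnight at room temperature in the dark, quantifies parasite DNA. Infected erythrocytes at 0.3% parasitemia and 2.5% hematocrit were exposed 72 h; values normalized to DMSO and 0.29 uM artemisinin controls.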

[4] = molecular target: Calcium and integrin-binding protein 1 (Homo sapiens) (UniProt Q99828); assay: Primary qHTS for Identification of Calcium Integrin Binding Protein 1 (CIB1) Competitor (AID 1508620);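 also: GST tagged CIB1 binding a fluorescein labelled alphaIIb integrin peptide tracer; top concentration of the series differs between compounds; % is scaled to controls: 0 for no effect and ±100 for the full control effect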
Sequence of Calcium and integrin-binding protein 1 (Homo sapiens) (Q99828 whole entry, looked up): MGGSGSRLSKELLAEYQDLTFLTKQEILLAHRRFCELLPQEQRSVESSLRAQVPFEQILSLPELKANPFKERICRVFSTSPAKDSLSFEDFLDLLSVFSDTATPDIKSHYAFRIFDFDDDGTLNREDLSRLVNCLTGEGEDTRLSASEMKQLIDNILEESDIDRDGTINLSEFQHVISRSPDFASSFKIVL
Method in brief: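 Fluorescence polarization competition: GST-tagged CIB1 (1 uM final) preincubated with compound 15 min at room temperature, then FITC-labelled alphaIIb peptide (100 nM final) added. After 15 min at room temperature, polarization read at Ex 480/Em 540.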

[5] = Counterscreen qHTS for small molecule stabilizers of the endoplasmic reticulum resident proteome: GLuc-NoTag assay (AID 1508627);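 also: 0% = thapsigargin alone and -100% = DMSO vehicle control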
Method in brief: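 Counterscreen line: SH-SY5Y-GLuc-NoTag. Seed, 5 h; compound, 19 h; thapsigargin 100 nM, 4 h; 37C/5% CO2. Readout: secreted GLuc luminescence, coelenterazine 0.07x final, no lysis.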

[6] = Confirmatory qHTS for small molecule stabilizers of the endoplasmic reticulum resident proteome: Secreted ER Calcium Modulated Protein (SERCaMP) assay (AID 1508628); also: % is scaled to controls: 0 for no effect and ±100 for the full control effect; nearly all actives have a fitted effect of over 40% in size
Method in brief: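 Reporter secretion upon ER calcium depletion (100 nM thapsigargin, 4 h, 37C) is measured as medium luminescence with coelenterazine, after 16 h compound pretreatment of SH-SY5Y-GLuc-SERCaMP cells; primary at three concentrations up to 38.3 uM, follow-up at 11 (up to 76.6 uM).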

[7] = molecular target: DNA polymerase kappa (Homo sapiens) (UniProt Q9UBT6); assay: qHTS for Inhibitors of Polymerase Kappa: Confirmatory Assay for Cherry-picked Compounds (AID 720501); details: purified Pol-kappa, fluorescent strand-displacement substrate; also: potency is read from the fitted curve at half-maximal effect
Sequence of DNA polymerase kappa (Homo sapiens) (Q9UBT6 whole entry, looked up): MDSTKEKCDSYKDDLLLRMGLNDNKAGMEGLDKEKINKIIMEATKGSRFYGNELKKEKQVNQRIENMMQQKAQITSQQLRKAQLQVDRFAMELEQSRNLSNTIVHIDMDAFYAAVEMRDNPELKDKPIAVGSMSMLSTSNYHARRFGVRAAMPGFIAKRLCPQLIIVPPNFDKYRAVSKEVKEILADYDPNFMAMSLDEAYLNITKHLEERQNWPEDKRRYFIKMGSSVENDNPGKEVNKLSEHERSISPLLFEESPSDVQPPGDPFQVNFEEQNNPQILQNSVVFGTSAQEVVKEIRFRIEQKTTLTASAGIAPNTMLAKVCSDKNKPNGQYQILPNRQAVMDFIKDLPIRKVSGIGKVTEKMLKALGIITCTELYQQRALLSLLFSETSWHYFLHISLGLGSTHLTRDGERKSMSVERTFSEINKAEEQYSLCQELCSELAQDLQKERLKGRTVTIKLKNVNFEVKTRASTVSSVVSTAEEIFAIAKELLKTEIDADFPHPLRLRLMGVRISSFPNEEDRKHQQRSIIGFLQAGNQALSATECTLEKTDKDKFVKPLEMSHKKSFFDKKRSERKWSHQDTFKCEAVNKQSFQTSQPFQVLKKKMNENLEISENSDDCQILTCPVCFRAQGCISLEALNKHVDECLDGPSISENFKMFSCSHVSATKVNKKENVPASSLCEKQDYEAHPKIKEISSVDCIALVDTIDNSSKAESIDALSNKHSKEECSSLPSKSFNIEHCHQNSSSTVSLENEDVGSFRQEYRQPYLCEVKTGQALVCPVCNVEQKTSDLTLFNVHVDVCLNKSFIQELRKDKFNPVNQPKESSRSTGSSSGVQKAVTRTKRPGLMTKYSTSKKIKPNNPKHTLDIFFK
Method in brief: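 10 nM human Pol-kappa was preincubated with compound 15 min at room temperature, then 50 nM (final) primer/template substrate with TAMRA-labeled reporter strand and BHQ-2-labeled template added. Fluorescence (Ex 525, Em 598 nm) read at 0 and 10 min.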

[8] = qHTS profiling of the MIPE4 collection as inhibitors of Plasmodium falciparum (3D7) proliferation (AID 743344; call rule not given here;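 also: scaled between DMSO vehicle wells and 0.29 µM artemisinin as full inhibition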); details: P. falciparum 3D7 in erythrocytes, SYBR Green DNA fluorescence, 72 h; at 28.5 µM (top of the series)
Method in brief: as §1

[9] = qHTS profiling of the MIPE4 collection as inhibitors of Plasmodium falciparum (DD2) proliferation (AID 743345; call rule not given here); details: P. falciparum Dd2 in erythrocytes, SYBR Green DNA, 72 h; at 28.5 µM (top of the series)
Method in brief: as §1

[10] = qHTS profiling of the MIPE4 collection as inhibitors of Plasmodium falciparum (DD2) proliferation (Rep 2) (AID 743346; call rule not given here); details: P. falciparum Dd2 in erythrocytes, SYBR Green DNA, 72 h; at 28.5 µM (top of the series)
Method in brief: as §1

[11] = qHTS profiling of the MIPE4 collection as inhibitors of Plasmodium falciparum (HB3) proliferation (AID 743347; call rule not given here;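 also: plate controls were DMSO vehicle wells for no effect and artemisinin wells for full effect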); details: P. falciparum HB3 in erythrocytes, SYBR Green DNA, 72 h; at 28.5 µM (top of the series)
Method in brief: as §1

`N[C@@H](Cc1ccc(OS(=O)(=O)c2cccnc2)cc1)C(=O)N1CCN(c2ccccc2)CC1` gave a remaining parasite growth % (stronger effect = lower value) [1] of 41.2%, an activity, percent of control [2] of 15.1% and a remaining proliferation (% of control), lower = more inhibition [3] of 27.8%. The Potency [4] was “inactive”.
In the case of `COc1cc(OC)cc(C(=O)N2CCN(Cc3ccccc3C(F)(F)F)CC2)c1`, the Potency [5] is reported as “inactive” and the Potency [6] is reported as “inactive”.
For `N[C@@H](Cc1ccc(O[S+](=O)([O-])c2cccc3cccnc23)cc1)C(=O)N1CCN(c2ccccc2)CC1`, the remaining parasite growth % (stronger effect = lower value) [1] was 0.473%, the activity, percent of control [2] was 1% and the remaining proliferation (% of control), lower = more inhibition [3] was 0.538%. The Potency [4] was “inactive”.
For `COc1ccc(C2Nc3ccccc3C(=O)N2c2ccccc2)cc1COc1ccc(NC(C)=O)cc1` (configuration not stated), the Potency [5] was “inactive”.
In the case of `COc1ccc(C2=Nn3c(nnc3-c3ccccc3OC)SC2)cc1OC1CCCC1`, the Potency [7] is reported as 4.23 µM (active) and the Potency [4] is reported as “inactive”.
`CC(C)(C)OC(=O)N[C@@H](Cc1ccc(O[S+](=O)([O-])c2cccnc2)cc1)C(=O)N1CCN(c2ccccc2)CC1` showed a remaining parasite growth % (stronger effect = lower value) [1] of -0.793%, an activity, percent of control [2] of 0.682% and a remaining proliferation (% of control), lower = more inhibition [3] of -0.169%. For the same compound, the Potency [4] was “inactive”.
With `O=C(Nc1ccc(-c2ccccc2)cc1)[C@H](Cc1ccc(O[S+](=O)([O-])c2cccc3cnccc23)cc1)N[S+](=O)([O-])c1cccc2cnccc12` the parasite growth, % of DMSO control [8] was 5.02%, the parasite growth remaining, % of DMSO control (lower = more inhibition) [9] was 10.4% and the parasite growth, % of control (lower = inhibition) [10] was 17.5%. The growth, % of control [11] was 6.38% and the Potency [4] was “inactive”.

From PubChem BioAssay (NCATS)
